Source: PubChem BioAssay AID1159580 (chemical genetic matrix, 2015)
Out of some 5,500 compounds screened, about 2,000 (36%) were called active. Another 18% or so got no clear call; they are omitted. No stated cut-off is given here; in the data, active means normalized growth mostly below about 0.91 (no sharp cut-off); inconclusive means no clear call, values can overlap the other calls; inactive means mostly above about 0.92. The list shows a part of the results.

Assay: chemical genetic growth profiling, strain panel (AID 1159580);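 further: tested at 20 µM; growth read once vehicle control cultures reached saturation at 30 °C; 1 = growth at the plate median or of vehicle wells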
Settings: S. cerevisiae deletion strains, growth OD
[1] = locus YHR030C, strain SLT2, stronger effect = lower value
[2] = locus YHR079C, strain IRE1, stronger effect = lower value
[3] = locus YJL095W, strain BCK1, stronger effect = lower value
[4] = locus YJR066W, strain TOR1, stronger effect = lower value
[5] = locus YLR113W, strain HOG1, stronger effect = lower value
[6] = locus YNL183C, strain NPR1, stronger effect = lower value
[7] = locus YOR231W, strain MKK1, stronger effect = lower value
[8] = locus YPL256C, strain CLN2, stronger effect = lower value
[9] = locus YAR019C, strain CDC15, stronger effect = lower value
[10] = locus YBL105C, strain PKC1, stronger effect = lower value
[11] = locus YBR135W, strain CKS1, stronger effect = lower value
[12] = locus YBR136W, strain MEC1, stronger effect = lower value
[13] = locus YBR160W, strain CDC28, stronger effect = lower value
[14] = locus YDL017W, strain CDC7, stronger effect = lower value
[15] = locus YDL028C, strain MPS1, stronger effect = lower value
[16] = locus YDL101C, strain DUN1, stronger effect = lower value
[17] = locus YDL108W, strain KIN28, stronger effect = lower value
[18] = locus YDL132W, strain cdc53, stronger effect = lower value
[19] = locus YDL214C, strain PRR2, stronger effect = lower value
[20] = locus YDR052C, strain DBF4, stronger effect = lower value
[21] = locus YDR054C, strain cdc34, stronger effect = lower value
[22] = locus YDR226W, strain ADK1, stronger effect = lower value
[23] = locus YDR477W, strain SNF1, stronger effect = lower value
[24] = locus YER123W, strain YCK3, stronger effect = lower value
[25] = locus YER133W, strain GLC7, stronger effect = lower value
[26] = locus YFL009W, strain cdc4, stronger effect = lower value
[27] = locus YFL029C, strain CAK1, stronger effect = lower value
[28] = locus YFR003C, strain YPI1, stronger effect = lower value
[29] = locus YFR019W, strain FAB1, stronger effect = lower value
[30] = locus YFR028C, strain CDC14, stronger effect = lower value
[31] = locus YGR040W, strain KSS1, stronger effect = lower value
[32] = locus YGR052W, strain FMP48, stronger effect = lower value
[33] = locus YGR092W, strain DBF2, stronger effect = lower value
[34] = locus YHR082C, strain KSP1, stronger effect = lower value
[35] = locus YHR205W, strain SCH9, stronger effect = lower value
[36] = locus YIL147C, strain SLN1, stronger effect = lower value
[37] = locus YJL128C, strain PBS2, stronger effect = lower value
[38] = locus YJL157C, strain FAR1, stronger effect = lower value
[39] = locus YJR016C, strain ILV3, stronger effect = lower value
[40] = locus YJR066W, strain TOR1 (second series), stronger effect = lower value
[41] = locus YKL048C, strain ELM1, stronger effect = lower value
[42] = locus YKL067W, strain YNK1, stronger effect = lower value
[43] = locus YKL101W, strain HSL1, stronger effect = lower value
[44] = locus YKL193C, strain SDS22, stronger effect = lower value
[45] = locus YKL203C, strain TOR2, stronger effect = lower value
[46] = locus YLR133W, strain CKI1, stronger effect = lower value
[47] = locus YLR403W, strain SFP1, stronger effect = lower value
[48] = locus YML070W, strain DAK1, stronger effect = lower value
[49] = locus YMR001C, strain CDC5, stronger effect = lower value
[50] = locus YMR205C, strain PFK2 (second series), stronger effect = lower value
[51] = locus YMR277W, strain FCP1, stronger effect = lower value
[52] = locus YNL006W, strain LST8, stronger effect = lower value
[53] = locus YNL020C, strain ARK1, stronger effect = lower value
[54] = locus YNL161W, strain CBK1, stronger effect = lower value
[55] = locus YNL207W, strain RIO2, stronger effect = lower value
[56] = locus YNL222W, strain SSU72, stronger effect = lower value
[57] = locus YNL307C, strain MCK1 (second series), stronger effect = lower value
[58] = locus YOL078W, strain AVO1, stronger effect = lower value
[59] = locus YOL136C, strain PFK27, stronger effect = lower value
[60] = locus YOR061W, strain CKA2, stronger effect = lower value
[61] = locus YOR119C, strain RIO1, stronger effect = lower value
[62] = locus YOR329C, strain SCD5, stronger effect = lower value
[63] = locus YPL031C, strain PHO85, stronger effect = lower value
[64] = locus YPL153C, strain RAD53, stronger effect = lower value
[65] = locus YPL204W, strain HRR25, stronger effect = lower value
[66] = locus YPL209C, strain IPL1, stronger effect = lower value
[67] = locus YPR025C, strain CCL1, stronger effect = lower value
[68] = locus YPR106W, strain ISR1, stronger effect = lower value
[69] = locus YPR111W, strain DBF20, stronger effect = lower value
[70] = strain NNK1, stronger effect = lower value
[71] = strain TSCII, stronger effect = lower value

Measured: normalized growth

CN1C[C@H](C(=O)N[C@]2(C)C[C@@]3(O)C4CCCN4C(=O)[C@H](Cc4ccccc4)N3C2=O)C=C2c3cccc4[nH]cc(c34)C[C@H]21 (some centres undefined)
inactive: [1] 0.986 | [2] 0.994 | [3] 0.958 | [4] 0.945 | [5] 1 | [6] 0.944 | [7] 0.997 | [8] 0.981

COc1cc(OC)c(/C=C2/C(=O)Nc3ccccc32)c(OC)c1
inactive: locus YAL013W, strain DEP1, stronger effect = lower value 1.01 | locus YAL040C, strain CLN3, stronger effect = lower value 0.983 | locus YCL061C, strain MRC1 (second series), stronger effect = lower value 1.01 | locus YDR150W, strain NUM1, stronger effect = lower value 1.01 | locus YDR363W, strain ESC2, stronger effect = lower value 0.984 | locus YER002W, strain NOP16, stronger effect = lower value 1.02 | locus YJR075W, strain HOC1, stronger effect = lower value 1.01 | locus YMR307W, strain GAS1, stronger effect = lower value 1.01 | locus YNL153C, strain GIM3, stronger effect = lower value 0.914 | locus YNL175C, strain NOP13, stronger effect = lower value 0.972 | locus YNL197C, strain WHI3, stronger effect = lower value 0.979 | locus YNL224C, strain SQS1, stronger effect = lower value 0.996 | locus YNL322C, strain KRE1, stronger effect = lower value 1 | locus YOR083W, strain WHI5 (second series), stronger effect = lower value 0.967

O=C1Nc2ccccc2/C1=C\c1c(Cl)cccc1Cl
inactive: [9] 0.966 | [10] 0.963 | [11] 0.973 | [12] 0.974 | [13] 0.972 | [14] 0.969 | [15] 0.975 | [16] 0.964 | [17] 0.974 | [18] 0.965 | [19] 0.951 | [20] 0.975 | [21] 0.958 | [22] 0.963 | [23] 0.939 | [24] 0.945 | [25] 0.945 | [26] 0.96 | [27] 0.961 | [28] 0.969 | [29] 0.976 | [30] 0.973 | [31] 0.945 | [32] 0.981 | [33] 0.909 | [1] 0.985 | [2] 0.901 | [34] 1.03 | [35] 0.918 | [36] 0.971 | [3] 0.894 | [37] 0.915 | [38] 0.946 | [39] 0.974 | [40] 0.95 | [4] 1.04 | [41] 0.944 | [42] 0.963 | [43] 0.938 | [44] 0.968 | [45] 1.01 | [46] 0.962 | [47] 0.928 | [48] 0.954 | [49] 0.968 | [50] 0.956 | [51] 0.965 | [52] 0.969 | [53] 0.941 | [54] 0.968 | [6] 0.989 | [55] 0.96 | [56] 0.967 | [57] 0.953 | [58] 0.963 | [59] 0.959 | [60] 0.959 | [61] 1.02 | [7] 0.953 | [62] 0.969 | [63] 0.939 | [64] 0.935 | [65] 0.926 | [66] 0.969 | [8] 0.905 | [67] 0.972 | [68] 0.954 | [69] 0.952 | [70] 0.946 | [71] 0.964
active: [5] 0.845

COc1ccc(/C=C2/C(=O)Nc3ccccc32)cc1
inactive: [12] 0.894 | [13] 0.899 | [15] 0.896 | [19] 0.84 | [21] 0.917 | [23] 0.762 | [24] 0.858 | [25] 0.777 | [27] 0.879 | [29] 0.887 | [31] 0.776 | [32] 0.836 | [33] 0.733 | [2] 0.686 | [34] 0.827 | [35] 0.577 | [3] 0.774 | [37] 0.839 | [38] 0.83 | [40] 0.692 | [4] 0.729 | [41] 0.887 | [42] 0.89 | [43] 0.906 | [45] 0.859 | [46] 0.845 | [48] 0.859 | [50] 0.866 | [53] 0.841 | [6] 0.821 | [56] 0.894 | [57] 0.873 | [59] 0.825 | [60] 0.861 | [61] 0.899 | [7] 0.877 | [63] 0.748 | [64] 0.788 | [65] 0.708 | [67] 0.912 | [69] 0.89
active: [9] 0.877 | [10] 0.884 | [11] 0.89 | [14] 0.893 | [16] 0.909 | [17] 0.892 | [18] 0.873 | [20] 0.898 | [22] 0.867 | [26] 0.868 | [28] 0.885 | [30] 0.871 | [1] 0.667 | [36] 0.892 | [39] 0.878 | [44] 0.877 | [5] 0.758 | [47] 0.652 | [49] 0.88 | [51] 0.867 | [52] 0.895 | [54] 0.874 | [55] 0.866 | [58] 0.879 | [62] 0.891 | [66] 0.894 | [8] 0.691 | [68] 0.892 | [70] 0.866 | [71] 0.863
